Among the data in PubChem BioAssay (NCATS) are Potency values, retold here.

Activity calls are given as the source filed them. How the calls were made is not given here.
Potency means the concentration at half of the fitted maximal effect.

The assay in a line: Immunotoxin (HA22) sensitization/mitigation study. Vehicle arm (PBS) (AID 1159510). Conditions: cancer cells viability with PBS vehicle (HA22 study); series mostly up to 46.1 µM.
Consider `Cc1nc(N)sc1-c1ccnc(Nc2ccc(N3CCOCC3)cc2)n1`, for which the Potency was 5.9 µM (active).
Turning to `CCN(c1ccccc1)c1cc(NC)[n+](C)c(C)n1`, the Potency is 18.7 µM (active).
The result for `S=C(NCc1ccc2c(c1)OCO2)N1CCN(c2ncnc3c2oc2ccccc23)CC1` reads 18.7 µM (active).
The result for `CC[C@@H](C)[C@H](NC(=O)[C@H](CC1CCCCC1)NC(=O)c1ccno1)C(=O)N1CCC2(CCc3ccccc32)CC1` reads “inactive”.
To `COc1nc(C)cnc1NS(=O)(=O)c1cccnc1-c1ccc(-c2nnco2)cc1` belongs “inactive”; to `O=C(Nc1cccnc1)N1CCC(Cc2cccc(Oc3ccc(C(F)(F)F)cn3)c2)CC1`, 16.6 µM (active); to `Cc1cc(C=c2sc3nc4ccccc4n3c2=O)c(C)n1-c1ccccc1`, 18.7 µM (active).
Consider `O=C(Nc1ccc(F)c(C(F)(F)F)c1)Nc1nnc(-c2ccncc2)s1`, for which the Potency was 2.09 µM (active).
As to `Cc1cc(Nc2cc(N3CCN(C)CC3)nc(C=Cc3ccccc3)n2)n[nH]1`, the Potency was 1.32 µM (active).
The result for `Cc1cccc(C=NNc2cc(N3CCOCC3)nc(OCCc3ccccn3)n2)c1` reads 4.69 µM (active); that for `COc1cc2ncnc(Nc3ccc(F)c(Cl)c3)c2cc1NC(=O)C=CCN1CCCCC1`, 9.35 µM (active).
The result for `CNc1nccc(-c2cccnc2Oc2cc(C(=O)Nc3cccc(C(F)(F)F)c3)ccc2C)n1` reads 14.8 µM (active); that for `CN1C(=O)C(Cc2c[nH]c3ccccc23)NC1=S` (centres undefined), “inactive”.
The result for `CN([C@@H](Cc1ccc(OS(=O)(=O)c2cccc3cnccc23)cc1)C(=O)N1CCN(c2ccccc2)CC1)S(=O)(=O)c1cccc2cnccc12` reads “inactive”.
